Phagocytosis inh – macrophage phagocytosis inhibition; J774A.1 macrophage IgG-bead phagocytosis, imaging; inhibition, % at 5 µM; 110,000 compounds, 0.07% hits;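 active means inhibition above the mean of the plate negative controls plus 5 SD, cut at about 13% in these data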;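 further: phagocytic index as fraction of beads internalized from green versus red external bead signal; plate controls were DMSO negative control for no effect and cytochalasin-D positive control for full effect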
IL1B cytotox – HUVEC cytotoxicity counter-screen, IL-1B stimulated | HUVEC cell count loss, Hoechst imaging | cell count reduction, % at 2 µM | 94,000 compounds, 0.41% hits;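 active means cell count reduction more than 3 SD above the screen-wide mean, cut at about 70% in these data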;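 further: normalized per plate to untreated control cells as the no-loss baseline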
IL1B NFkB inh – blocks IL-1B driven NFkB nuclear translocation in HUVEC cells; inhibition, % at 2 µM; HUVEC IL-1B NFkB p65 nuclear translocation imaging; AID 796; 94,000 compounds, 0.43% hits;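 active means inhibition above about 30% together with a positive call from visual inspection of the well image, limit read from the data; inconclusive means inhibition above a set limit but visual check negative; inactive means inhibition not above a set limit, visual check negative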;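 further: nuclear over cytoplasmic p65 intensity ratio measured by imaging; 0% = IL-1B stimulated DMSO wells and 100% = unstimulated DMSO wells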
VCAM1 TNFa inh – reduces TNF alpha induced VCAM1 expression in HUVEC; HUVEC TNFa-induced VCAM-1 immunofluorescence, high-content imaging; inhibition, % at 2 µM; 95,000 compounds, 0.48% hits; AID 802;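 active means inhibition above the batch mean plus 3 SD, with images confirmed as a hit by eye, cut at about 37% in these data; inconclusive means inhibition above that limit but hit not confirmed in images; inactive means inhibition not above that limit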;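 further: 0% = TNF-stimulated DMSO wells and 100% = unstimulated control wells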
NFkB transloc pot – enhances IL-1B driven NFkB nuclear translocation; activation, % at 2 µM; HUVEC IL-1B NFkB p65 nuclear translocation imaging; 94,000 compounds, 0.3% hits; AID 819;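 active means activation above 40%, about the mean plus 3 SD, also judged a hit on visual image review; inconclusive means activation above 40% but not a hit on visual review; inactive means activation not above 40% and no visual hit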;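 further: percent activation is computed from the nuclear over cytoplasmic p65 intensity ratio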
HUVEC tox TNFa – HUVEC cytotoxicity counter-screen, TNF alpha stimulated | HUVEC TNFalpha-stimulated, Hoechst cell count, imaging | cell count reduction, % at 2 µM | 93,000 compounds, 0.17% hits | AID 848;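 active means cell count reduction exceeding the screen mean by over 5 SD, scaled to untreated wells per plate, cut at about 78% in these data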;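 further: cells counted after 24 h of TNF alpha exposure following the 1 h pretreatment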
* marks the source's active call; other numbers are inactive results; ? = inconclusive; · = not tested or not shown; + = active, no number; [ ] = dose if it differs, or a comment. Most compounds without a hit are left out; they make up all but 1.2% or so of the library.

SMILES	Phagocytosis inh	IL1B cytotox	IL1B NFkB inh	VCAM1 TNFa inh	NFkB transloc pot	HUVEC tox TNFa
N#C/C(=C\c1ccc(-c2ccc([N+](=O)[O-])cc2Br)o1)C(=O)N1CCN(c2ccccc2)CC1	-8	·	·	·	·	·
CCOc1ccc(N2C(=O)CSC2c2ccncc2)cc1 (stereo not drawn)	·	-42	-14	91*	14	-48
Cc1cc(F)ccc1NCC(=O)Nc1ccccc1Br	4	·	·	·	·	·
O=C(NC1CCCC1)C(c1ccccc1)N(C(=O)c1ccno1)c1cccnc1 (stereo not drawn)	1	-8	-31	-10	31	-11
O=C(O)c1cccc(S(=O)(=O)Nc2ccccc2Cl)c1	-2	6	12	95*	-12	-11
Cc1cc(C)c(C(=O)COC(=O)c2cc([N+](=O)[O-])ccc2NCCO)cc1C	-9	·	·	·	·	·
NC(=O)C1(N2CCCCC2)CCN(C2CC(=O)N(Cc3cccs3)C2=O)CC1 (stereo not drawn)	·	9	32*	11	-32	13
CCCCNc1nc2ccccc2n1CC(=O)Nc1c(C)cccc1CC	-4	·	·	·	·	·
CCOC(=O)Cc1csc(NC(=O)COc2ccc(N(C)S(=O)(=O)c3ccc(C)cc3)cc2)n1	1	-9	-7	91*	7	76
CC(=O)Nc1ccc(/C(C)=N/Nc2nc(Nc3cccc4ccccc34)nc(N3CCOCC3)n2)cc1	-1	·	·	·	·	·
Cc1ccc2[nH]c(-c3ccccc3)cc(=O)c2c1	4	20	19	64*	-19	37
Cc1onc(-c2c(F)cccc2Cl)c1C(=O)NCC1COc2ccccc2O1 (stereo not drawn)	16*[artifact]	-4	13	-6	-13	0
O=S(=O)(Nc1cccnc1Cl)c1ccc2c(c1)OCCO2	·	0	10	18	-10	-11
Cc1ccc(-c2csc(NC(=O)CCNC(=O)c3ccccc3Cl)n2)cc1	1	·	·	·	·	·
O=C(c1cccc(C(F)(F)F)c1)N1CCOC12CCN(c1ncc(C(F)(F)F)cc1Cl)CC2	2	-15	33*	10	-33	-11
CCOC(=O)c1c(C)n(C)c2ccc(OC)c(NC(=O)CN3CCN(Cc4ccccc4)CC3)c12	·	-13	7	6	-7	-35
Cc1cc(-n2c(C)cc(C(=O)CN3C(=O)NC4(CCCCC4)C3=O)c2C)no1	0	-22	-13	-46	13	90*
O=S(=O)(c1ccc(Br)s1)N1CCN(c2ccccc2)CC1	-1	-207	-4	84*	4	20
CSCCOC(=O)C1=C(C)Nc2ccc(C)cc2S1	2	-7	58*	13	-58	-16
Cc1ccc(OCCSc2nc(NC(C)C)nc(NC(C)C)n2)cc1	0	·	·	·	·	·
C=CCC(NCc1ccco1)c1ccc(OC)cc1OC (stereo not drawn)	-1	-2	58*	4	-58	-12
CCOC(=O)Nc1nc(-c2ccccc2)c(C(=O)c2ccccc2)s1	2	49	3	78*	-3	58
O=S(=O)(C/C(=C/CO)S(=O)(=O)c1ccccc1)c1ccccc1	4	3	51*	86*	-51	30
Cc1cc(=O)c2cccc(Br)c2[nH]1	·	90*	30*	-9	-30	-10
Cc1nnc(SCC(=O)N2c3ccccc3CC2C)[nH]c1=O (stereo not drawn)	-7	·	·	·	·	·
SMILES	Phagocytosis inh	IL1B cytotox	IL1B NFkB inh	VCAM1 TNFa inh	NFkB transloc pot	HUVEC tox TNFa
CC1CCN(c2c(NCc3ccc(C(=O)NCC4COc5ccccc5O4)cc3)c(=O)c2=O)CC1 (stereo not drawn)	·	8	12	-2	-12	1
COc1ccc2nc(SCC(=O)N3CC(=O)Nc4ccccc43)c(C#N)cc2c1	0	12	7	-12	-7	-13
O=C1CC(C2CCCO2)C(=O)N1Cc1ccccc1 (stereo not drawn)	69*	-56	19	-2	-19	-20
Cn1cc(S(=O)(=O)N2CCN(c3cccc(C(F)(F)F)c3)CC2)c(=O)n(C)c1=O	0	-6	56*	3	-56	-13
O=C(OCC(=O)N1CCCc2ccccc21)c1cncc(Br)c1	-9	·	·	·	·	·
Cc1cc(Cl)ccc1NC(=O)CCCN1C(=O)CCC1=O	0	-4	43*	1	-43	18
N#CC1=C(N)Oc2cc(N)ccc2C1c1cccnc1 (stereo not drawn)	-3	·	·	·	·	·
Cc1ccc(NC(=O)c2ccc(CNc3c(N4CCOCC4)c(=O)c3=O)cc2)cc1	0	-2	8	-9	-8	-12
CC1(C)CC(=O)C=C(Nc2ccc(C(=O)O)cc2)C1	·	-18	-20	17	20	-3
Cc1ccc(C(=O)OCn2ncc(Cl)c(Cl)c2=O)cc1	·	20	79*	36*	-79	5
N/C(Cc1cccs1)=N\OC(=O)COc1ccc(Br)cc1Cl	·	-15	-15	70*	15	-42
COc1cccc(-c2nnc(NC(=O)c3ccc4ncsc4c3)o2)c1	-1	·	·	·	·	·
C=CCNC(=O)Nc1ccc(Cl)cn1	-4	·	·	·	·	·
CC(C)(C)c1nn2cnnc2n(/N=C/c2ccccc2)c1=O	-5	·	·	·	·	·
O=Cc1cccn1Cc1ccccc1[N+](=O)[O-]	-2	·	·	·	·	·
COc1cc(OC)cc(C(=O)NN2CCCCC2)c1	-1	-4	56*	8	-56	-11
COC(=O)c1ccsc1NC(=O)C1=COCCO1	0	33	17	25	-17	92*
CCOc1cc(/C=N\Nc2ccc([N+](=O)[O-])cc2)ccc1OCC(=O)Nc1ccc(C)c(C)c1	·	-23	8	-4	-8	13
CCc1ccc(NC(=O)CCn2c(=O)oc3ccccc32)cc1	-4	-2	-8	·	8	100*
O=C(Nc1cccnc1)Nc1ccccc1Cl	2	-8	6	27	-6	55
c1ccc(-c2cc3c(ccc4nonc43)nn2)cc1	-3	27	-57	4	57*	-20
CSc1ccccc1NS(=O)(=O)c1ccc2c(c1)OCCO2	-1	70*	27	5	-27	2
CCOc1cc(S(=O)(=O)NCCc2cccc(C)c2)c(OCC)cc1-n1cnnn1	1	17	35*	11	-35	14
CCC(=O)/C=C1/Sc2ccc(OC)cc2N1CC	·	-17	-1	-2	1	-11
CCOC(=O)N1CCC(N2C(=O)c3ccccc3C2Nc2cc(C(=O)OC)cc(C(=O)OC)c2)CC1 (stereo not drawn)	0	10	-42	-5	42*	-5
O=C(OCC1CC(c2ccccc2)=NO1)c1ccc(Cl)cc1 (stereo not drawn)	-3	18	-50	-5	50*	2
O=C(N/N=C/c1ccco1)c1cc(-c2cccc(Br)c2)nc2ccccc12	-5	·	·	·	·	·
Cc1cc(NC(=O)c2nn3cccnc3c2Cl)no1	·	-5	-25	4	25	-8
